Values joined by “and” are separate entries in the source; they are usually repeats but may differ in a detail not shown here. Identical values can stand only once. A number with no mark means an inactive call. Inconclusive results are not listed. Entries that show only a call come without a potency. Active and inactive are the calls of the source. The call rests on the fitted dose curve; in most records, active means well fitted curve in the direction sought with a large enough effect in the repeat runs; inconclusive means weak or mixed curves; inactive means no such curve, though single readings can be large; an effect the other way counts as inactive or inconclusive.
Tests used:
[1] = A CellTox Green Cytotoxicity Assay to monitor cytotoxicity in HEK293 cells - 40 hour (AID 1224871); further: nearly all actives have a fitted effect of over 45% in size
Method in brief: (§1)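 Cytotoxicity was tracked continuously in HEK293 cells by a DNA-binding dye excluded from viable cells. Compounds were transferred in DMSO 5 h after seeding; fluorescence was recorded at intervals up to 40 h.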

[2] = qHTS RealTime-Glo MT Cell Viability Assay in HEK293 cells - 16 hour (AID 1224872); further: top concentration of the series differs between compounds; nearly all actives have a fitted effect of over 50% in size
Method in brief: (§2)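 Viability tracked continuously by luminescence as live cells reduce a prosubstrate for NanoLuc; HEK293 cells preincubated 5 h, compound-treated at 37 C, and read at 0, 8, 16, 24, 32 and 40 h.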

[3] = qHTS RealTime-Glo MT Cell Viability Assay in HepG2 cells - 8 hour (AID 1224873); further: nearly all actives have a fitted effect of over 55% in size
Method in brief: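 Real-time viability: cells seeded at 600 per well together with NanoLuc and cell-permeant prosubstrate, compounds added after 5 h incubation. Luminescence tracked at 0, 8, 16, 24, 32 and 40 h of exposure.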

[4] = qHTS RealTime-Glo MT Cell Viability Assay in HEK293 cells - 40 hour (AID 1224874); details: RealTime-Glo luminescence; max response: active compounds read low; further: nearly all actives have a fitted effect of over 50% in size
Method in brief: (§3)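 Nonlytic bioluminescent viability monitoring. HEK293 at 600 cells/well with reagent; 5 h settle; compound transfer by pintool; plates held at 37 C and read at set time points.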

[5] = A CellTox Green Cytotoxicity Assay to monitor cytotoxicity in HEK293 cells - 24 hour (AID 1224875); further: series mostly up to about 77 µM; nearly all actives have a fitted effect of over 45% in size
Method in brief: as §1

[6] = A CellTox Green Cytotoxicity Assay to monitor cytotoxicity in HepG2 cells - 16 hour (AID 1224876); further: nearly all actives have a fitted effect of over 45% in size
Method in brief: (§4)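 Real-time, homogeneous cytotoxicity readout: dead-cell DNA staining by CellTox Green in HepG2 monolayers, fluorescence measured at timed intervals up to 40 h of continuous compound exposure.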

[7] = qHTS RealTime-Glo MT Cell Viability Assay in HepG2 cells - 32 hour (AID 1224877); further: nearly all actives have a fitted effect of over 55% in size
Method in brief: (§5)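 Viability was tracked continuously by NanoLuc luminescence from prosubstrate reduced by living HepG2 cells, at successive time points over 40 h of compound exposure. Cells with reagent were preincubated 5 h at 37 °C before compound addition.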

[8] = A CellTox Green Cytotoxicity Assay to monitor cytotoxicity in HepG2 cells - 40 hour (AID 1224879); further: nearly all actives have a fitted effect of over 40% in size
Method in brief: as §4

[9] = qHTS RealTime-Glo MT Cell Viability Assay in HEK293 cells - 0 hour (AID 1224880); further: nearly all actives have a fitted effect of over 45% in size; further: potency means the concentration at half of the fitted maximal effect
Method in brief: as §3

[10] = A CellTox Green Cytotoxicity Assay to monitor cytotoxicity in HEK293 cells - 32 hour (AID 1224881); further: nearly all actives have a fitted effect of over 40% in size
Method in brief: as §1

[11] = A CellTox Green Cytotoxicity Assay to monitor cytotoxicity in HepG2 cells - 0 hour (AID 1224882); further: nearly all actives have a fitted effect of over 35% in size
Method in brief: as §4

[12] = A CellTox Green Cytotoxicity Assay to monitor cytotoxicity in HepG2 cells - 32 hour (AID 1224883); further: nearly all actives have a fitted effect of over 50% in size
Method in brief: as §4

[13] = A CellTox Green Cytotoxicity Assay to monitor cytotoxicity in HEK293 cells - 8 hour (AID 1224884); further: nearly all actives have a fitted effect of over 35% in size
Method in brief: as §1

[14] = qHTS RealTime-Glo MT Cell Viability Assay in HepG2 cells - 16 hour (AID 1224885); further: nearly all actives have a fitted effect of over 50% in size
Method in brief: as §5

[15] = qHTS RealTime-Glo MT Cell Viability Assay in HEK293 cells - 24 hour (AID 1224886)
Method in brief: as §2

[16] = qHTS RealTime-Glo MT Cell Viability Assay in HEK293 cells - 8 hour (AID 1224887)
Method in brief: as §3

[17] = A CellTox Green Cytotoxicity Assay to monitor cytotoxicity in HEK293 cells - 16 hour (AID 1224888); further: nearly all actives have a fitted effect of over 35% in size
Method in brief: as §1

[18] = qHTS RealTime-Glo MT Cell Viability Assay in HepG2 cells - 0 hour (AID 1224889); further: nearly all actives have a fitted effect of over 50% in size; further: potency means the concentration at half of the fitted maximal effect
Method in brief: as §5

[19] = A CellTox Green Cytotoxicity Assay to monitor cytotoxicity in HepG2 cells - 8 hour (AID 1224890); further: nearly all actives have a fitted effect of over 45% in size
Method in brief: as §4

[20] = A CellTox Green Cytotoxicity Assay to monitor cytotoxicity in HepG2 cells - 24 hour (AID 1224878); further: nearly all actives have a fitted effect of over 45% in size
Method in brief: as §4

With CCCCOCCOCCOC(C)=O the Potency [1] was “inactive”, the Potency [2] was “inactive” and the outcome [3] was “inactive”. The max response [4] was 7.04% and 1.04%, the Potency [5] was “inactive” and the Potency [6] was “inactive”. The outcome [7] was “inactive”, the Potency [8] was “inactive” and the Potency [9] was “inactive”. For the same molecule, the Potency [10] was “inactive”, the Potency [11] was “inactive” and the Potency [12] was “inactive”. For the same molecule, the Potency [13] was “inactive”, the Potency [14] was “inactive” and the Potency [15] was “inactive”. For the same molecule, the Potency [16] was “inactive”, the Potency [17] was “inactive” and the Potency [18] was “inactive”. For the same molecule, the Potency [19] was “inactive”.

For CCOC(=O)C(C)(C)Oc1ccc(Cl)cc1, the Potency [1] was “inactive”, the Potency [2] was “inactive” and the outcome [3] was “inactive”. For the same molecule, the max response [4] was 0.886% and 6.32% and -3.11%, the Potency [5] was “inactive” and the Potency [6] was “inactive”. For the same molecule, the outcome [7] was “inactive”, the Potency [9] was “inactive” and the Potency [10] was “inactive”. The Potency [11] was “inactive”, the Potency [12] was “inactive” and the Potency [13] was “inactive”. The Potency [14] was “inactive”, the Potency [15] was “inactive” and the Potency [16] was “inactive”. For the same molecule, the Potency [18] was “inactive” and the Potency [19] was “inactive”.

For O=C1CCCCCN1, the Potency [1] was “inactive”, the Potency [2] was “inactive” and the outcome [3] was “inactive”. The max response [4] was -1.34% and -3.41%, the Potency [5] was “inactive” and the Potency [6] was “inactive”. The outcome [7] was “inactive”, the Potency [8] was “inactive” and the Potency [9] was “inactive”. For the same molecule, the Potency [10] was “inactive”, the Potency [11] was “inactive” and the Potency [12] was “inactive”. For the same molecule, the Potency [13] was “inactive”, the Potency [14] was “inactive” and the Potency [15] was “inactive”. For the same molecule, the Potency [16] was “inactive”, the Potency [17] was “inactive” and the Potency [18] was “inactive”. For the same molecule, the Potency [19] was “inactive”.

For CCCCOCCOCCSC#N, the Potency [1] was “inactive”, the Potency [2] was “inactive” and the outcome [3] was “inactive”. For the same molecule, the max response [4] was 7.99% and 2.19%, the Potency [5] was “inactive” and the Potency [6] was “inactive”. For the same molecule, the Potency [20] was “inactive”, the Potency [8] was “inactive” and the Potency [9] was “inactive”. For the same molecule, the Potency [10] was “inactive”, the Potency [11] was “inactive” and the Potency [12] was “inactive”. The Potency [13] was “inactive”, the Potency [14] was “inactive” and the Potency [15] was “inactive”. For the same molecule, the Potency [16] was “inactive”, the Potency [17] was “inactive” and the Potency [18] was “inactive”. The Potency [19] was “inactive”.

For CC(=O)c1ccc(S(=O)(=O)NC(=O)NC2CCCCC2)cc1, the Potency [1] was “inactive”, the Potency [2] was “inactive” and the outcome [3] was “inactive”. For the same molecule, the max response [4] was 0.507% and 8.7% and 3.73%, the Potency [5] was “inactive” and the Potency [6] was “inactive”. For the same molecule, the Potency [20] was “inactive”, the Potency [8] was “inactive” and the Potency [9] was “inactive”. For the same molecule, the Potency [10] was “inactive”, the Potency [11] was “inactive” and the Potency [12] was “inactive”. For the same molecule, the Potency [13] was “inactive”, the Potency [14] was “inactive” and the Potency [15] was “inactive”. The Potency [16] was “inactive”, the Potency [18] was “inactive” and the Potency [19] was “inactive”.

With O=C(O)CCCCC1CCSS1 (stereo unspecified) the Potency [1] was “inactive”, the Potency [2] was “inactive” and the outcome [3] was “inactive”. For the same molecule, the max response [4] was 9.73% and 12.3% and 7.95%, the Potency [5] was “inactive” and the Potency [6] was “inactive”. For the same molecule, the outcome [7] was “inactive”, the Potency [8] was “inactive” and the Potency [9] was “inactive”. The Potency [10] was “inactive”, the Potency [11] was “inactive” and the Potency [12] was “inactive”. The Potency [13] was “inactive”, the Potency [14] was “inactive” and the Potency [15] was “inactive”. The Potency [16] was “inactive”, the Potency [17] was “inactive” and the Potency [18] was “inactive”. The Potency [19] was “inactive”.

For C[C@]12C[C@H](O)[C@H]3[C@@H](CCC4=CC(=O)CC[C@@]43C)[C@@H]1CC[C@@H]2C(=O)CO, the Potency [1] was “inactive”, the Potency [2] was “inactive” and the outcome [3] was “inactive”. The max response [4] was -9.57%, the Potency [5] was “inactive” and the Potency [6] was “inactive”. For the same molecule, the outcome [7] was “inactive”, the Potency [8] was “inactive” and the Potency [9] was 13.8 µM (active). For the same molecule, the Potency [10] was “inactive”, the Potency [11] was “inactive” and the Potency [12] was “inactive”. For the same molecule, the Potency [13] was “inactive”, the Potency [14] was “inactive” and the Potency [15] was “inactive”. For the same molecule, the Potency [16] was “inactive”, the Potency [18] was 9.79 µM (active) and 3.47 µM (active) and 9.52 µM (active) and the Potency [19] was “inactive”.

In the case of COCCOCCOC, the Potency [1] is reported as “inactive”, the Potency [2] is reported as “inactive” and the outcome [3] is reported as “inactive”. The max response [4] was 13% and 10.3%, the Potency [5] was “inactive” and the Potency [6] was “inactive”. The outcome [7] was “inactive”, the Potency [9] was “inactive” and the Potency [10] was “inactive”. For the same molecule, the Potency [11] was “inactive”, the Potency [12] was “inactive” and the Potency [13] was “inactive”. The Potency [14] was “inactive”, the Potency [15] was “inactive” and the Potency [16] was “inactive”. For the same molecule, the Potency [17] was “inactive”, the Potency [18] was “inactive” and the Potency [19] was “inactive”.

With Cc1ccc(O)c(-n2nc3ccccc3n2)c1 the Potency [1] was “inactive”, the Potency [2] was “inactive” and the outcome [3] was “inactive”. For the same molecule, the max response [4] was -4.85% and -18.6% and -8.22%, the Potency [5] was “inactive” and the Potency [6] was “inactive”. The outcome [7] was “inactive”, the Potency [8] was “inactive” and the Potency [9] was “inactive”. The Potency [10] was “inactive”, the Potency [11] was “inactive” and the Potency [12] was “inactive”. For the same molecule, the Potency [13] was “inactive”, the Potency [14] was “inactive” and the Potency [15] was “inactive”. For the same molecule, the Potency [16] was “inactive”, the Potency [18] was “inactive” and the Potency [19] was “inactive”.

In the case of CN(C)Cc1cc(CN(C)C)c(O)c(CN(C)C)c1, the Potency [1] is reported as “inactive”, the Potency [2] is reported as “inactive” and the outcome [3] is reported as “inactive”. The max response [4] was -0.259% and 3.23%, the Potency [5] was “inactive” and the Potency [6] was “inactive”. The Potency [20] was “inactive”, the Potency [8] was “inactive” and the Potency [9] was “inactive”. For the same molecule, the Potency [10] was “inactive”, the Potency [11] was “inactive” and the Potency [12] was “inactive”. For the same molecule, the Potency [13] was “inactive”, the Potency [14] was “inactive” and the Potency [15] was “inactive”. The Potency [16] was “inactive”, the Potency [17] was “inactive” and the Potency [18] was “inactive”. The Potency [19] was “inactive”.

In the case of Cn1cnc2c1c(=O)[nH]c(=O)n2C, the Potency [1] is reported as “inactive”, the Potency [2] is reported as “inactive” and the outcome [3] is reported as “inactive”. The max response [4] was 8.97% and 7.21%, the Potency [5] was “inactive” and the Potency [6] was “inactive”. The Potency [20] was “inactive”, the Potency [8] was “inactive” and the Potency [9] was “inactive”. For the same molecule, the Potency [10] was “inactive”, the Potency [11] was “inactive” and the Potency [12] was “inactive”. For the same molecule, the Potency [13] was “inactive”, the Potency [14] was “inactive” and the Potency [15] was “inactive”. The Potency [16] was “inactive”, the Potency [17] was “inactive” and the Potency [18] was “inactive”. For the same molecule, the Potency [19] was “inactive”.

For N[C@@H](Cc1c[nH]c2ccc(O)cc12)C(=O)O, the Potency [1] was “inactive”, the Potency [2] was “inactive” and the outcome [3] was “inactive”. For the same molecule, the max response [4] was 3.87% and 1.98%, the Potency [5] was “inactive” and the Potency [6] was “inactive”. The outcome [7] was “inactive”, the Potency [9] was “inactive” and the Potency [10] was “inactive”. For the same molecule, the Potency [11] was “inactive”, the Potency [12] was “inactive” and the Potency [13] was “inactive”. For the same molecule, the Potency [14] was “inactive”, the Potency [15] was “inactive” and the Potency [16] was “inactive”. The Potency [17] was “inactive”, the Potency [18] was “inactive” and the Potency [19] was “inactive”.
